An excerpt weighted towards active compounds, which were near 1.4% of everything screened.
Polio RdRp inh: poliovirus RdRp elongation inhibitors, primary screen, biochemical, fluorescence polarization, total intensity. poliovirus polymerase elongation; hits give low values. % elongation, % (compound at 16.7 µg/mL). 150,000 compounds, 0.66% hits. AID 588519, 2011; in the data active means % elongation below about 90%
AID504770: growth inhibition of E. coli YBA685, primary screen, V. cholerae RctB inhibitors; z-score (test concentration not listed); E. coli YBA685 rctB-dependent plasmid, OD600 growth, 3 h; hits give low values; 130,000 compounds, 0.27% hits; in the data active means z-score below about -2, passing the limit was not always enough
MbtI inh: MbtI salicylate synthase inhibitors, primary screen, biochemical, fluorescence intensity. purified MbtI enzyme, fluorescence intensity read-out. inhibition, % (concentration not given with the values). 100,000 compounds, 0.89% hits. AID 493033, 2011; in the data active means inhibition mostly above about 56%, no sharp cut-off; inactive means mostly below about 77%
Mtb MenB inh: M. tuberculosis MenB inhibitors, primary screen, biochemical, absorbance. MenB enzyme assay, absorbance read-out. inhibition, % (no concentration beside the values). 100,000 compounds, 0.43% hits. AID 540299, 2011; in the data active means inhibition above about 21%, passing the limit was not always enough
An asterisk follows results filed as active; i = inactive; . = not tested or not shown.

SMILES	Polio RdRp inh	AID504770	MbtI inh	Mtb MenB inh
S=c1[nH]c2ccccc2n1Cc1ccccc1	96	0.15	84*	-19
Clc1cn2ccsc2n1	102	1.4	-5	-12
COc1cccc(OCC2COS(=O)O2)c1 (stereo not drawn)	85*	-0.9	0	-43
Cn1c(CSc2ccccc2)nc2ccccc21	102	1.3	5	-45
COC(=O)c1nc(S(C)(=O)=O)ncc1Cl	96	-2.7*	12	-7
COc1cc(/C=C2/SC(=S)N(NC(C)=O)C2=O)ccc1O	155	-0.2	.	i
COC(=O)c1ccc(C(=O)OC)c(NC(=O)c2cc3nc(-c4ccc(C)cc4)cc(C(F)(F)F)n3n2)c1	104	.	.	.
CCOC(=O)c1cn(C2CC2)c2c(F)c(F)c(F)cc2c1=O	100	-0.15	.	-12
Cn1c(=O)n(C2CCCCC2)c(=O)c2ccccc21	108	2.1	-21	-34
CC(C)CN(CC(C)C)c1nnc(N)s1	.	-0.65	-12	.
COc1ccc(-c2n[nH]c(=S)[nH]c2=O)cc1	94	0.3	77*	-35
CCCN1CCOC(CC(=O)Nc2ccc(Br)cc2Br)C1=O (stereo not drawn)	.	0.7	87*	.
O=C(c1ccco1)n1c(=S)nc2ccccn21	83*	0	.	-16
O=C(NCc1ccccn1)C1CCC(CNS(=O)(=O)c2ccc(F)cc2)CC1 (stereo not drawn)	91	0.4	5	6
C1CCOC2(CCC3(CC2)OCCCCO3)OC1	101	-1.1	-20	0
CCOc1ccc(-n2c(SCC(=O)NC3CCCC3)nnc2-c2ccoc2C)cc1	100	-0.1	-4	36*
O=c1c2c(nc3n1CCC3)sc1c(O)c(Br)ccc12	100	1	10	38*
CNS(=O)(=O)c1ccc2ccccc2c1	101	0.6	-2	.
CN1C(=O)C(=C/C=C/c2ccccc2)C(=O)N(C)C1=O	102	1.1	82*	-42
CCS(=O)(=O)c1nnnn1-c1ccccc1	103	-0.2	29	42*
N#C/C(=C1/CCCN1)c1nc(-c2ccccc2)cs1	117	-0.25	11	-13
O=C1C=CC(=O)N1c1ccc(S(=O)(=O)Nc2ccc(C(F)(F)F)cc2)cc1	105	0.7	98*	-1
CCn1c(CS(=O)(=O)c2cc(C)ccc2C)nc2cc(C(=O)O)ccc21	81*	-0.55	-11	1
Cc1ccc2cc(CN3CCN(C)CC3)c(Cl)nc2c1C	103	0.15	-4	8
CCC(=O)NC(=S)Nc1cc(-c2nc3ncccc3o2)ccc1C	99	0.15	5	-16
SMILES	Polio RdRp inh	AID504770	MbtI inh	Mtb MenB inh
Cc1cc(=O)oc2cc(OCC(=O)O)ccc12	105	0.3	107	-17
O=C(O)/C=C/C(=O)Nc1cn(-c2ccccc2)nc1-c1ccccc1	102	-0.3	29	-11
CC(C)CNC(=O)c1ccccc1S(=O)(=O)N1CCCCC1	115	-0.95	94*	-23
NC(=S)Nc1ccc(C(=O)O)cc1	81*	0.15	92	-79
COc1ccc(Cn2c(=O)[nH]c3cc(C(=O)N4CCN(c5cccc(OC)c5)CC4)ccc3c2=O)cc1	73*	.	.	.
Cc1cc(-n2c(C)cc(/C=C/C(=O)N3CCN(c4ncccn4)CC3)c2C)no1	109	2	10	-49
COc1ccccc1N1C(=O)C=CC1=O	98	1.2	98*	.
CC(C)(C)Sc1ccc(SC#N)s1	95	0.75	81*	-32
N#Cc1ccccc1N1C(=O)C=CC1=O	.	-3.5*	.	.
CC12CN3CC(C)(C1O)C(O)C(C)(C3)C2O (stereo not drawn)	86*	-0.3	-6	-11
CCCN=C1NN=C(c2cc(C)n(Cc3ccc4c(c3)OCO4)c2C)CS1	108	-1.2	-1	-9
O=C(NCCCSc1ccccc1)Nc1ccccc1	110	0.05	-10	-9
CC(C)(C)CC(C)(C)NC(=O)Nc1cccc(Cl)c1	100	0.65	-7	-43
OCCNc1nc(-c2ccccc2)c(-c2ccccc2)s1	103	1	6	.
CS(=O)(=O)c1ccccc1C(=O)Nc1ccc(N2CCCCC2)cc1	104	0.1	-7	0
NC(=S)c1ccccc1N	55*	0.65	41	-14
O=C(/C=C/c1ccccc1Cl)Nc1ncn[nH]1	67*	1.6	.	-30
O=C(NCCc1ccccc1)C1CCN(Cc2cc3ccccc3n2Cc2cccc(Cl)c2)CC1	106	.	.	.

Bioassay records: PubChem, ICCB-Longwood Screening Facility, Harvard Medical School
